Test results taken from PubChem BioAssay AID1508600 (Functional Genomics Laboratory (NCATS/FGL), 2020).
In all, about 53,000 sequences went through this assay and about 3,700 (7%) were called active.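 Rule for the calls: active = gene knockdowns whose robust z-score for IL-1 alpha signal is at least 2 or at most -2, so actives lie on both sides; inactive = the rest.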 The sample as a whole holds a higher share of actives than the screen did.

assay: Components of the Cytosolic LPS Sensing Pathway: Gene Identification via Genome-wide siRNA Screen; details: RAW264.7 macrophages, IL-1a HTRF, actives lie on both sides, screened at 100 nM (by protocol), cells primed 5 h with Pam3CSK4 first;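 note: robust z of the log signal after scaling to non-targeting control siRNA wells of the plate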
Outline: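 Cells (RAW264.7, 1×10^4 per well) were transfected with siRNA at 100 nM and cultured 48h at 37 degrees C. Pam3CSK4 was added for 5 hours; LipidA transfection followed for 24 hour. IL-1a was then measured by HTRF.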

Row | Sequence | z-score
1 | GGAGAAAUGAAGAUUGUGGTT against Tmem218 | -2.31 (active)
2 | CGACAACAUUUUCCUGUCATT against Serpinc1 | -2.07 (active)
3 | GGACAGUUCUUACUUUACATT against Drd2 | 1.18 (inactive)
4 | GCACGUGAACACAAACCCGTT against Nup50 | -1.13 (inactive)
5 | GGACACAGCAAGGAAGAAATT against Mad2l1bp | 0.335 (inactive)
6 | CCUUGGAUGUAUUCAUAUATT against Prkar2a | 0.255 (inactive)
7 | GGAAAUCCAGAAGCGUGUGTT against Gtpbp3 | -0.436 (inactive)
8 | GGCCAUUUACUUGAAGAACTT against Lpin3 | -0.0508 (inactive)
9 | GGCAGCCCUCAAGUUAAUCTT against Zfp612 | -0.552 (inactive)
10 | GGACCUGUAUUCUCAGGGATT against Lce1a2 | -0.251 (inactive)
11 | GCACGGUCAAGUUUUGAUUTT against Prkaa2 | -0.792 (inactive)
12 | GGACAACCGAAGUUUUAAUTT against E130308A19Rik | 0.0435 (inactive)
13 | CGUCUGUUUACCUCAUGAATT against Arid3a | -0.769 (inactive)
14 | GGCUUAUAUCUGAUUGAUGTT against Rom1 | -1.17 (inactive)
15 | GGCUUGACUGCUAUUUUAGTT against Csn1s1 | 0.711 (inactive)
16 | GGCAUUUCAACUGGACCCATT against Lamb1 | -2 (active)
17 | GCCACUAGUGAAGACAUCCTT against Adamtsl1 | -0.149 (inactive)
18 | GGAUAGGUUUCUGUAUUUATT against Znrf1 | 0.621 (inactive)
19 | GGCAGAGGAAAUCAUGAAGTT against Clpp | -1.05 (inactive)
20 | GGAGGAGAUGAUAAAGAUUTT against Glyr1 | -0.987 (inactive)
21 | CCUCGAUAGGUUAGUGACATT against Fdxacb1 | -0.731 (inactive)
22 | GCUCCGUGUUGACUCAAAATT against Foxg1 | 2.46 (active)
23 | CGUUGUAUGCUAGUACUGATT against Olfr1501 | -1.17 (inactive)
24 | GGUUUUCAGUACAUCCUGGTT against Cryba4 | 0.183 (inactive)
25 | GCUUAUGCCAGUCUGUCAUTT against Hax1 | -0.206 (inactive)
26 | GGCAUGAGCGAGUUAAACCTT against Usp53 | 1.65 (inactive)
27 | GGUUAGUAUGUAGCUCCCATT against Olfr982 | -0.401 (inactive)

Row | Sequence | z-score
28 | GGUUCCCAAAGUAGAAGCATT against Dkkl1 | -0.231 (inactive)
29 | GCCAUGAUACCUUGUUAUUTT against Plppr5 | 1.08 (inactive)
30 | GCUUUUAAAGCAUGGGCAGTT against Alb | 2.44 (active)
31 | GCUGAUCCAACUGGAAUCUTT against Cep164 | 0.61 (inactive)
32 | UAUCACAGACAUGAAAGAATT against Lst1 | 0.105 (inactive)
33 | GGUAGACCUAGAACAGCACTT against Ttyh2 | -0.495 (inactive)
34 | GGCAUAUUGUUUCAUUUUGTT against Rlbp1 | -1.19 (inactive)
35 | GGAGAAUGGCCACGUAAAATT against Marcks | 0.294 (inactive)
36 | GGAAGGAAGCAGAGAGUUATT against Ndel1 | 2.92 (active)
37 | GGAGUUCAGGUAUCCCUGATT against Nomo1 | -0.109 (inactive)
38 | GGAUAAGAGACAAUGAAUUTT against Fut7 | -1.19 (inactive)
39 | GCAUUGGACUCAUAAUUUUTT against Aadat | 0.0399 (inactive)
40 | GGGUUACCUCCUGACUGUUTT against Olfr930 | -1.9 (inactive)
41 | GGUUAACGGAUCAACAUUUTT against Ube2d2a | 1.71 (inactive)
42 | GGUCUCAUUUCAAAUGGUUTT against Lonrf3 | 0.63 (inactive)
43 | GGACAAUUGAAUACCUAGATT against Hadha | 0.151 (inactive)
44 | GGGAAGAAAUCCAAGAAGATT against Cnpy3 | -0.836 (inactive)
45 | GCUAACGAAGGUAGUGUACTT against Gtpbp8 | 3.34 (active)
46 | GGCCUACGUGCUAAACAUCTT against Atp1b1 | 1.77 (inactive)
47 | GGCAUCUCCCACAUUAGAGTT against Sell | 0.949 (inactive)
48 | GCCAUUAAAGGUAACACUGTT against Tmbim7 | 0.0423 (inactive)
49 | GGUGGAUAUUGAUAUCAAGTT against Fga | 3.31 (active)
50 | GGAGAGUGAUGAACAGAUGTT against Pctp | 2.21 (active)
51 | GCACAGUAGUUCUUGCAUCTT against Olfr891 | 0.13 (inactive)
52 | GGGAAGAGCAUGUUUGCUGTT against Surf4 | 0.982 (inactive)
53 | GCUUAGAGCUUCAUAUAGCTT against Tlr12 | -0.367 (inactive)
